# ELG1 genotox: inducers of genotoxicity in HEK293T ELG1-luciferase cells; HEK293T ELG1-luciferase reporter, luminescence, 16 h; Potency, µM (series often up to 46 µM), for the others: at the top dose activity change, positive = activation, most hits filed as activators; 330,000 tested, 1.3% active; further: % of control where 0% means no effect; nearly all actives have a fitted effect of over 60% in size
#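 Genotoxic stress is detected as increased luminescence from luciferase-tagged ELG1 in HEK293T cells, measured with ONE-Glo after a 16 hr treatment at 37 °C.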
# FLuc counter: inhibits or activates purified firefly luciferase, miR-21 counter-screen | P08659 | Potency, µM (titrated, usually from 57.5 µM), without a hit: at the highest dose activity change, negative = inhibition, most hits filed as inhibitors | 360,000 tested, 6.9% active | purified FLuc, Km substrates, luminescence inhibition | AID 588342;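 further: plate controls were vehicle for no effect and reference inhibitor for full effect; nearly all actives have a fitted effect of over 55% in size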
# Target sequence (P08659 whole entry, looked up): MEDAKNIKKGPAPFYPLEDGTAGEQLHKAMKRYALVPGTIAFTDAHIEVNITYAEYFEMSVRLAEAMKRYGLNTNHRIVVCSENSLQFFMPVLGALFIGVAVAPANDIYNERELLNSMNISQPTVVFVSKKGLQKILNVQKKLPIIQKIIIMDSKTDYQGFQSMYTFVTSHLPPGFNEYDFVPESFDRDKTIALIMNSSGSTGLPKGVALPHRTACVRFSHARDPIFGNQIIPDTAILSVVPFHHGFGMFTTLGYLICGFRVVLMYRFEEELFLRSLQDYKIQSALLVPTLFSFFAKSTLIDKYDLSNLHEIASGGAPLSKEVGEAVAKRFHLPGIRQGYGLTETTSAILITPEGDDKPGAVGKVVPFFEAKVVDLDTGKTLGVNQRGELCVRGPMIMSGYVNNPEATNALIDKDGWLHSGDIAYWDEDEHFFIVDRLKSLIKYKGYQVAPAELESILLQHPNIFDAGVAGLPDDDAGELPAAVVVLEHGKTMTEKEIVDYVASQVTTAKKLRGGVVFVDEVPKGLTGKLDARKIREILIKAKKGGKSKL
#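 Purified P. pyralis luciferase (10nM final) with 10uM D-luciferin and 10uM ATP (Km levels) in 50mM Tris acetate pH 7.5, 10mM Mg acetate, 0.01% Tween-20, 0.05% BSA; qHTS 6-point titration, ~60 µM downward; luminescence read.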
# SMN2 splice up: SMN2 splice variant enhancement | HEK293 SMN2-luciferase splicing reporter, luminescence, 30-36 h | Potency, µM (highest dose often 46.1 µM), inactives show top-dose activity change, positive = activation, actives largely listed as activators | 210,000 tested, 2.8% active | AID 1458; further: % of control where 0% means no effect; nearly all actives have a fitted effect of over 55% in size
#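 HEK293 cells carry an SMN2 minigene-luciferase reporter in which exon 7 inclusion puts luciferase in frame. Cells were seeded at 2000 cells/well, attached for 10-12 hours, then exposed to compounds for 30-36 hours at 37C before ONE-Glo luminescence.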
# NPC1 promoter act: NPC1 promoter activation; 320,000 tested, 2.4% active; Huh7 NPC1 promoter luciferase reporter, 24 h; Potency, µM (titrated, usually from 9.22 µM), for the others: at the top dose activation, actives largely listed as activators; AID 485313; further: % of control where 0% means no effect; nearly all actives have a fitted effect of over 60% in size
#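 Stably transfected Huh7 (NPC1 promoter→luciferase), 1500 cells/well in Opti-MEM + 10% FBS, 2 h settle, then compound 24 h at 37 °C. Luminescence after 10 min with Amplite reagent.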
# p53 reactivator: re-activators of mutant p53; H1299 p53-A138V BP100-luciferase reporter, luminescence, 24 h; AID 504706; 320,000 tested, 0.063% active; Potency, µM (titrated, usually from 92.2 µM), for the others: top-dose activity change, positive = activation, actives largely listed as activators; further: % of control where 0% means no effect; nearly all actives have a fitted effect of over 45% in size
#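 H1299 (p53-null), stable ts p53-A138V + BP100-Luc; 1000 cells/well, Opti-MEM/10% FBS; cpd 4 pt, 1:5; 24 h, 37 deg C, 5% CO2; detection reagent 10 min RT; luminescence.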
# Rab9 promoter act: Rab9 promoter activation | Huh7 Rab9 promoter-luciferase reporter, luminescence, 24 h | Potency, µM (top dose mostly 9.22 µM), for the others: at the top dose activation, negative = inhibition, usual class: activators | 320,000 tested, 2.8% active; further: % of control where 0% means no effect; nearly all actives have a fitted effect of over 60% in size
#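 Promoter activation is measured as luciferase luminescence in Huh7 cells stably transfected with a Rab9 promoter–luciferase construct, following 24 h compound exposure at 37 °C and 10 min reagent incubation at ambient temperature.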
# Numbers without * were called inactive; ? = inconclusive; · = no result shown; [ ] = another dose, or the depositor's remark. A selection: hits, their analogues and other compounds. The true share with any hit is near 7.3%. The call rests on the fitted dose curve; in most records, active means well fitted curve in the direction sought with a large enough effect; inconclusive means small, poorly fitted or top-dose-only effect, or another doubt; inactive means no such curve, though single readings can be large; an effect the other way counts as inactive or inconclusive. Potency means the concentration at half of the fitted maximal effect.
SMILES,ELG1 genotox,FLuc counter,SMN2 splice up,NPC1 promoter act,p53 reactivator,Rab9 promoter act
O=c1cc(O)n(-c2ccc(Cl)cc2)c(=S)[nH]1,0%,-2%,0%,-6%,4%,1%
CC(C)NC(=O)CSc1nc2ccccc2c(=O)n1Cc1ccc(C(=O)NC(C)C)cc1,·,-1%,·,·,·,·
O=C(Cn1c(=O)n2nc(-c3cccc(F)c3)nc2c2ccccc21)N1CCN(c2ccccc2F)CC1,·,4%,·,·,·,·
COc1cc(/C=N/N2C(=O)C3C4C=CC(CC4)C3C2=O)ccc1O (stereo unspecified),9%,?,·,1%,-4%,6%
O=C(CSc1nccn1-c1ccc(F)cc1)Nc1nc2ccccc2s1,·,0%,·,·,·,·
COc1ccc(C(=O)Nc2cccc(C(=O)N3CCCCC3)c2)cc1,2%,15µM*,·,14%,-6%,11%
Cc1ccc(NC(=O)CSc2ncnc3ccccc23)cc1S(=O)(=O)N1CCCCC1,2%,-20%,-29%,-2%,3%,-7%
CCSc1nnc(-c2c[nH]c3ccccc23)o1,?,19µM*,·,3.2µM*,?,4µM*
O=c1c2ccccc2cnn1-c1nc2ccccc2[nH]1,-8%,0.17µM*,·,0.1µM*,-15%,?
COc1ccc(C2NN=C(c3ccc(C)cc3)S2)cc1OC (stereo unspecified),?,2.4µM*,11µM*,2.2µM*,?,1.4µM*
Cc1ccc(-n2nc(C(=O)Nc3ccc(F)cc3Cl)c(=O)n(C)c2=O)cc1,·,-1%,·,·,·,·
Cc1nc(C)c(C(=O)N/N=C/c2c[nH]c3ccccc23)s1,9%,?,11%,-4%,-1%,-6%
CCN(CC)c1ccc2cc(C(=O)Nc3ccccn3)c(=O)oc2c1,?,0.54µM*,2.8µM*,0.32µM*,?,0.11µM*
CCCCN1c2ccccc2N(CCCO)c2cc(C)nnc21,-2%,12µM*,13%,13%,9%,3%
COC(=O)c1ccc(COC(=O)c2ccc(N(C)C)cc2)cc1,0%,-15%,7.1µM*,?,11%,21%
Nc1c(C(=O)c2cccs2)oc2ccccc12,18%,15µM*,?,?,15%,27%
COc1cc(C=O)ccc1OCCOc1ccccc1[N+](=O)[O-],11%,21µM*,17%,-1%,?,-4%
CCOC(=O)COc1ccc(CC)cc1C(=O)c1ccn2nc(-c3ccccc3)cc2n1,·,4%,13%,·,·,·
CN(C)c1ccc(NC(=O)CCn2c(=S)oc3ccccc32)cc1,16%,4.3µM*,1%,13%,23%,17%
CCOC(=O)c1sc(-c2ccc(Br)cc2)cc1N,?,4.8µM*,13µM*,2.2µM*,10%,2.8µM*
COc1ccc(-c2cc(C(=O)Nc3ccccc3SC)no2)cc1,5%,-1%,7%,5%,5%,25%
CCCC1=NN2C(=N)/C(=C\c3cc(C)n(Cc4ccccc4)c3C)C(=O)N=C2S1,-4%,?,·,0%,1%,-6%
CCN(CC)c1ccc(/C=N/N(c2ccccc2)c2ccccc2)c(O)c1,0%,-11%,-10%,-1%,-13%,2%
COc1ccc(-c2cc(C(=O)Nc3cccnc3)c3ccccc3n2)cc1OC,-18%,11µM*,·,0%,-20%,0%
Cc1sc2nc3ccc(N4CCCC4)nn3c(=O)c2c1C,2%,12µM*,·,?,3%,17%
COc1ccc(C(=O)N2CCN(C(=O)C3CCCO3)CC2)cc1[N+](=O)[O-] (stereo unspecified),0%,·,·,·,8%,·
CSc1ccc(/C=N/N2CCN(Cc3ccc(Cl)cc3)CC2)cc1,-12%,-4%,-39%,-4%,-1%,-4%
CCOc1nc(NCCO)nc(Nc2ccccc2F)n1,17%,-2%,15%,2%,5%,-4%
CCOC(=O)c1cnc2c(C(=O)OCC)cnn2c1N,9%,?,·,?,10%,4µM*
